PubChem BioAssay (NCI)
Compounds without any hit were thinned out: in the full panel of roughly 83,000, 20% have a hit.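 Assay: single dose, 48 h. Readout: percent growth (0 = no net growth; negative = cell death). Active: <10.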 A number with no mark means an inactive call. Calls of active or inactive are those of the source.

The compounds below were run on MDA-MB-468 breast (assay: NCI-60 one-dose screen, 48 h (100 = growth as untreated, 0 = no growth, -100 = all killed)). Settings: 10 µM unless noted.

| SMILES | growth |
| --- | --- |
| Cc1cc(-c2ccc3nc(N)sc3c2)nc2ccc3[nH]ncc3c12 | 5.34% (active) |
| Cn1cnc2nc[nH]c2c1=S | 107% |
| c1ccc(-c2c(-c3ccccc3)[n+](Cc3ccc4ccccc4c3)c(-c3cccc4ccccc34)n2Cc2ccc3ccccc3c2)cc1 | -62.3% (active) |
| CC1(c2ccccc2O)NN=C(/N=C/c2cccc([N+](=O)[O-])c2)N1C(Cc1c[nH]c2ccccc12)C(=O)O (stereo not given) | 103% |
| CC(C)(C)c1ccc(C2CC(=O)C3=C(C2)Nc2ccccc2N(C(=O)c2ccccc2Cl)C3c2ccc(F)cc2)cc1 (stereo not given) | -20.1% (active) |
| COc1ccccc1-n1c(-c2ccc(O)cc2C)cn2c3c(=O)[nH]c(=O)n(C)c3nc12 | 88.6% |
| CCN(CCO)CC(=O)c1cc(Cl)cc(Cl)c1Cl | 110% |
| Cc1ccccc1NC(=O)c1sc2nc3c(cc2c1N)C(=O)CCC3 | -4.56% (active) |
| Nc1nc2c(c3ncccc13)C(c1ccccc1)Cc1ncccc1-2 (stereo not given) | 55.8% |
| CO[C@@]12[C@@H]3NC3CN1C1=C(C(=O)C(N)=C(C)C1=O)[C@@H]2COC(N)=O (stereo not given in full) | -14.1% (active) |
| O=C(c1ccccc1)N1N=C(c2ccc(-n3ccc(C(F)(F)F)n3)cc2)CC1c1ccc[nH]1 (stereo not given) | 86% |
| CC1=C/C(=C(\c2cc(C)c(O)c(C(=O)O)c2)c2c(Cl)cccc2Cl)C=C(C(=O)O)C1=O | 104% |
| COc1ccc(/C=C/C(=O)c2ccc(-n3cc(CN4CCN(c5cc6c(cc5F)c(=O)c(C(=O)O)cn6C5CC5)CC4)nn3)cc2)cc1 | 26.3% |
| CNC(=O)c1cc(N2CCc3cc(NC(=O)Nc4ccc(Cl)c(C(F)(F)F)c4)ccc32)ccn1 | 57% |
| O=c1c2c(=NCCN3CCCC3)cc3c(=O)n(CCCN4CCOCC4)c(=O)c4ccc(c(O)n1CCCN1CCOCC1)c2c4-3 | -49.4% (active) |
| CCOC(=O)C1=C(C)NC(=O)NC1c1ccc(OCC(=O)N/N=C/c2ccc(Cl)cc2)cc1 (stereo not given) | 96.5% |
| Nc1c(C(=O)Nc2ccc(Cl)cc2)sc2nc(-c3cnccn3)cc(-c3cccs3)c12 | 82% |
| O=S(=O)(Nc1ccc(Cl)c(Cl)c1)c1ccc(-c2cnc(C3CC3)o2)cc1 | 7.72% (active) |
| COc1ccccc1-c1c(-c2ccc(Cl)cc2)c2cc3c(cc2[nH]c1=O)OCCO3 | 62.7% |
| O=C(CNc1cccnc1)Nc1ccc(C(=O)/C=C/c2ccc(Cl)cc2)cc1 | 91.9% |

| SMILES | growth |
| --- | --- |
| C=C(C)[C@@H]1CC[C@]2(C=O)CC[C@]3(C)[C@H](CC[C@@H]4[C@@]5(C)C/C(=C/c6cccnc6)C(=O)C(C)(C)[C@@H]5CC[C@]43C)[C@@H]12 | 80.4% |
| COc1cc(-c2nc3cc(Cl)c(Cl)cc3[nH]2)ccc1OCC(=O)NN | 100% |
| O=C(Nc1nc2cccc(-c3ccc(CN4CCS(=O)(=O)CC4)cc3)n2n1)C1CC1 | 41.5% |
| Nc1ncc(-c2ccc3ncnc(NCc4ccccc4)c3c2)cn1 | -11.7% (active) |
| Cc1cccc(Cc2cnc(NC(=O)CCc3ccc(C)o3)s2)c1 | 5% (active) |
| O=C(Nc1ccccc1O)c1ccc(-c2ccc(Cl)cc2Cl)o1 | 80.8% |
| C/C(=N\OC(=O)Nc1cccc(Cl)c1)c1ccccc1 | 75.1% |
| O=C1NC(=O)c2c(CCCSc3nc4ccccc4c(=O)n3CCc3ccccc3)cccc21 | 112% |
| O=C(NNC(=O)c1nc2cc(F)ccc2n2cccc12)c1cnccn1 | 22.2% |
| COc1ccc(-c2cc(C(=O)Nc3ccc(Br)cc3)nc3[nH]c(=O)sc23)cc1 | 33.2% |
| CCCCCOC(=O)c1ccc(NC(=O)CNCC(C)C)cc1 | 102% |
| CNC(=O)c1cc(-n2ccc3cc(NC(=O)c4ccc(N5CCOCC5)c(C(F)(F)F)c4)ccc32)ccn1 | 71.6% |
| COc1ccc(-c2cc(=O)n(-c3nc4ccccc4[nH]3)[nH]2)cc1OC | 83% |
| COc1ccc(-c2cc(-c3cc(OC)c(OC)c(OC)c3)nc(N3CCOCC3)c2C#N)cc1 | 76% |
| CNCc1cccc2c1OCCOCCOCCC(C)S(=O)(=O)c1ccc(cc1)-c1cnc(N)c(n1)C(=O)N2 (stereo not given) | 53.1% |
| C=CCn1c(-c2nc3ccc(C(=C(C#N)C#N)c4ccccc4)cc3[nH]2)cc2cc(Br)ccc21 | 42.6% |
| CN(c1ccccc1)c1ncnc2c1ncn2C | 113% |
| O=C1CCC(=O)CC1 | 115% |
| COc1ccc(C(c2cc(OC)c(OC)c(OC)c2)n2ccnc2)cc1O (stereo not given) | 15.6% |
| CNCCCC12CCC(c3ccccc31)c1ccccc12 | 29.4% |
